± gives the standard deviation.
Assays:
Conditions in all cases: modulator concentration 10 µM
[1] = tested on: RAW-Dual (murine macrophage reporter line); assay: NF-kB reporter (SEAP) activity fold change vs agonist alone; higher = enhanced NF-kB activity
Procedure, shortened: (§1)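 RAW-Dual murine macrophage reporter cells were plated at 50 000 per well in 384-well plates, pin-transferred compound to 10 μM final, and pre-incubated for 1 hour at 37 °C before a PRR agonist was added and the cells incubated overnight. NF-κB activity was read from supernatant SEAP with QUANTI-Blue at 620 nm absorbance, and IRF activity from Lucia luciferase with QUANTI-Luc by luminescence. Each signal was expressed as fold change by dividing by the mean agonist-only control on the same plate. Two replicate plates were averaged, with errors obtained by propagation.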

[2] = tested on: RAW-Dual (murine macrophage reporter line); assay: IRF reporter (Lucia luciferase) activity fold change vs agonist alone; higher = enhanced IRF activity
Procedure, shortened: as §1

[3] = tested on: RAW-Dual (murine macrophage reporter line); assay: viability score (confluency relative to resting cells, overnight) (fraction); higher = more viable, active = viable (0.7 or more)
Procedure, shortened: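 Confluency was the readout: RAW-Dual macrophages were imaged with IncuCyte after an overnight exposure to compound at 10 μM final. IncuCyte software produced two masks over all imaged wells. The viability score expresses confluency against resting cells, and both masks had to exceed 70% of resting cells for a compound to meet the cutoff.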

[4] = agonist: CpG ODN 1826 0.5 ug/mL

Compound	NF-kB reporter [1, 4]	NF-kB reporter ([1]; agonist: LPS 0.1 ug/mL)	NF-kB reporter ([1]; agonist: MPLA […])	IRF reporter ([2]; agonist: 3'3'-cGAMP 10 ug/mL)	IRF reporter ([2]; agonist: LPS 0.1 ug/mL)	IRF reporter ([2]; agonist: MPLA […])	viability score [3]
COc1ccccc1-c1cc(-c2ccccc2)nc(SCC(=O)c2cc3ccccc3oc2=O)c1C#N	0.981 ± 0.058	1.02 ± 0.066	0.966 ± 0.061	0.879 ± 0.034	1.45 ± 0.16	1.07 ± 0.1	1 (active)
COC(c1ccccc1)(c1ccccc1)[C@H](Oc1nc(C)cc(C)n1)C(=O)O	1.32 ± 0.18	1.08 ± 0.11	0.901 ± 0.055	1.05 ± 0.043	1.3 ± 0.14	1.15 ± 0.11	1 (active)
O=C(CSc1nc(-c2ccccc2)c(-c2ccccc2)[nH]1)N1CCOCC1	1.05 ± 0.32	1.08 ± 0.16	1.05 ± 0.1	0.897 ± 0.032	1.28 ± 0.17	1.32 ± 0.17	0.996 (active)
O=C(Nc1ccccn1)NC1CCS(=O)(=O)C1 (centres undefined)	0.659 ± 0.37	0.918 ± 0.22	0.748 ± 0.14	0.881 ± 0.12	1.34 ± 0.085	1.23 ± 0.23	0.948 (active)
COC(=O)C1=CN(CC2CCCO2)C=C(C(=O)OC)C1c1cccc(Br)c1 (centres undefined)	0.886 ± 0.18	0.871 ± 0.088	0.944 ± 0.073	0.975 ± 0.037	1.21 ± 0.13	1.29 ± 0.13	1 (active)
COC(=O)C1=C(C#N)NC(C)=C(C(=O)OC(C)C)C1c1cccc([N+](=O)[O-])c1 (centres undefined)	0.832 ± 0.041	1.01 ± 0.097	0.929 ± 0.04	0.978 ± 0.083	1.1 ± 0.068	1.19 ± 0.12	0.968 (active)
O=S(=O)(c1ccc(F)cc1)n1cccc1	0.812 ± 0.065	0.746 ± 0.047	1.09 ± 0.096	1.02 ± 0.05	1.49 ± 0.087	1.72 ± 0.22	0.988 (active)
CCC(C)(C)C(=O)O[C@H]1C[C@@H](C)C=C2C=C[C@H](C)[C@H](CC[C@@H]3C[C@@H](O)CC(=O)O3)[C@H]21	2.33 ± 0.12	1.54 ± 0.13	1.82 ± 0.084	0.599 ± 0.061	0.747 ± 0.062	0.639 ± 0.17	0.219 (inactive)
O=C(Cn1cnc(-c2ccc(Cl)cc2)cc1=O)N1CCOCC1	1.07 ± 0.29	0.924 ± 0.047	0.925 ± 0.07	0.933 ± 0.032	1.09 ± 0.17	1.09 ± 0.21	1 (active)
Cl.Nc1c(Br)cc(Br)cc1CNC1CCC(O)CC1 (centres undefined)	0.911 ± 0.074	0.95 ± 0.1	1.04 ± 0.03	0.908 ± 0.065	0.94 ± 0.096	0.999 ± 0.079	0.998 (active)
O=[N+]([O-])c1ccc(-n2cccc2C=NNc2nc(N3CCCCC3)nc(N3CCCCC3)n2)cc1	0.994 ± 0.087	1.01 ± 0.12	0.926 ± 0.054	0.907 ± 0.039	1.38 ± 0.12	1.05 ± 0.1	1 (active)
CC(=O)Nc1nnc(CCS(=O)(=O)c2ccc(Br)cc2)s1	0.951 ± 0.054	1.05 ± 0.064	0.93 ± 0.079	0.908 ± 0.032	1.46 ± 0.094	1.16 ± 0.12	1.01 (active)
O=C(NCC1CN(c2ccc(N3CCOCC3=O)cc2)C(=O)O1)c1ccc(Cl)s1 (centres undefined)	1.36 ± 0.18	1.09 ± 0.41	0.984 ± 0.063	0.898 ± 0.031	1.21 ± 0.43	1.03 ± 0.08	1 (active)
Cc1ccccc1C(=O)Nc1ccc(C(=O)N2CCCC(N(C)C)c3ccccc32)cc1 (centres undefined)	1.05 ± 0.27	1 ± 0.05	0.929 ± 0.065	0.94 ± 0.046	1.15 ± 0.18	1.17 ± 0.13	1 (active)
Oc1ccc(Nc2nc(Nc3ccc(O)cc3)nc(N3CCOCC3)n2)cc1	0.559 ± 0.13	2.28 ± 0.18	4.45 ± 0.34	0.383 ± 0.016	2.4 ± 0.25	4.43 ± 1.1	0.757 (active)
COc1ccc(NC(=O)c2nn(-c3ccc(F)cc3)cc2OC)cc1OC	1.07 ± 0.12	1.14 ± 0.094	0.889 ± 0.04	0.976 ± 0.07	1.23 ± 0.12	1.13 ± 0.24	0.976 (active)
NS(=O)(=O)c1ccc2c(c1)CCCC2	0.512 ± 0.11	0.806 ± 0.22	0.661 ± 0.15	0.932 ± 0.057	0.925 ± 0.073	0.957 ± 0.3	0.863 (active)
Cc1ccc(-c2cc(-c3ccccc3)nc(NN=Cc3ccc(F)cc3)n2)cc1	0.961 ± 0.17	1.23 ± 0.1	0.988 ± 0.13	1.02 ± 0.051	1.15 ± 0.11	1.48 ± 0.27	0.959 (active)
COc1ccc(NC(=O)c2cn(-c3cc(N4CCSCC4)ncn3)cn2)cc1	1.04 ± 0.058	1.13 ± 0.091	0.939 ± 0.041	1.03 ± 0.069	1.13 ± 0.23	1.07 ± 0.33	0.997 (active)
O=c1c(CN2CCC(O)(c3ccc(Br)cc3)CC2)coc2ccccc12	0.712 ± 0.056	0.953 ± 0.059	1.07 ± 0.066	0.676 ± 0.032	1.07 ± 0.14	0.85 ± 0.12	1.01 (active)
O=C1CCCN1c1ccc(Cn2cc(-c3nc(-c4ccc(F)cc4)no3)ccc2=O)cc1	0.981 ± 0.15	1.06 ± 0.086	1.01 ± 0.086	1.02 ± 0.053	1.04 ± 0.066	1.16 ± 0.15	1.01 (active)
C#Cc1cccc(Nc2ncnc3cc(OC)c(OCCCCCCC(=O)NO)cc23)c1	1.12 ± 0.058	1.45 ± 0.11	2.44 ± 0.12	0.563 ± 0.034	0.43 ± 0.029	0.581 ± 0.068	0.973 (active)
COc1ccc(Br)c(C(=O)N2CCCC2CS(=O)(=O)c2ccccc2)c1 (centres undefined)	0.982 ± 0.12	1.08 ± 0.085	0.957 ± 0.075	0.988 ± 0.051	0.984 ± 0.098	0.876 ± 0.11	1 (active)
COc1cc2nc(N3CCN(C(=O)c4ccco4)CC3)nc(N)c2cc1OC [Prestw-947]	0.258 ± 0.041	1.09 ± 0.083	1.14 ± 0.11	1.59 ± 0.049	1.28 ± 0.18	1.48 ± 0.33	0.971 (active)
Cc1nnc(NN=Cc2ccc(O)c([N+](=O)[O-])c2)[nH]c1=O	1.07 ± 0.14	1.01 ± 0.097	1.03 ± 0.035	0.98 ± 0.045	0.979 ± 0.14	1.01 ± 0.25	0.992 (active)
Cc1c(C)c2c(c(C)c1O)CCC(C)(CCCC(C)CCCC(C)CCCC(C)C)O2 (centres undefined)	1.02 ± 0.085	0.997 ± 0.052	1.06 ± 0.023	0.92 ± 0.057	0.965 ± 0.13	0.994 ± 0.1	0.987 (active)
Cn1nc(-c2ccc(F)cc2)cc1C(=O)NCC1(CO)CC1	0.865 ± 0.037	1.04 ± 0.1	1.03 ± 0.056	1.03 ± 0.049	1.09 ± 0.32	1.23 ± 0.33	1.02 (active)
